# Measurements taken from paper PMC4336329 (PLoS ONE, 2015).
# About 14,000 (4.5%) of roughly 310,000 compounds showed an effect of 50% or more. The effect is printed as a negative number. The sample as a whole holds a higher share of strong results than the screen did.
# Molecular target: human ether-à-go-go-related gene (hERG) potassium channel (human, UniProt Q12809)
# Experiment: primary screen, population patch clamp on CHO cells stably expressing hERG; higher = less effect of the substance
# 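Note: peak tail current of the secondary pulse compared with the same well before compound.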
# Chain of human ether-à-go-go-related gene (hERG) potassium channel (Q12809 whole entry, looked up): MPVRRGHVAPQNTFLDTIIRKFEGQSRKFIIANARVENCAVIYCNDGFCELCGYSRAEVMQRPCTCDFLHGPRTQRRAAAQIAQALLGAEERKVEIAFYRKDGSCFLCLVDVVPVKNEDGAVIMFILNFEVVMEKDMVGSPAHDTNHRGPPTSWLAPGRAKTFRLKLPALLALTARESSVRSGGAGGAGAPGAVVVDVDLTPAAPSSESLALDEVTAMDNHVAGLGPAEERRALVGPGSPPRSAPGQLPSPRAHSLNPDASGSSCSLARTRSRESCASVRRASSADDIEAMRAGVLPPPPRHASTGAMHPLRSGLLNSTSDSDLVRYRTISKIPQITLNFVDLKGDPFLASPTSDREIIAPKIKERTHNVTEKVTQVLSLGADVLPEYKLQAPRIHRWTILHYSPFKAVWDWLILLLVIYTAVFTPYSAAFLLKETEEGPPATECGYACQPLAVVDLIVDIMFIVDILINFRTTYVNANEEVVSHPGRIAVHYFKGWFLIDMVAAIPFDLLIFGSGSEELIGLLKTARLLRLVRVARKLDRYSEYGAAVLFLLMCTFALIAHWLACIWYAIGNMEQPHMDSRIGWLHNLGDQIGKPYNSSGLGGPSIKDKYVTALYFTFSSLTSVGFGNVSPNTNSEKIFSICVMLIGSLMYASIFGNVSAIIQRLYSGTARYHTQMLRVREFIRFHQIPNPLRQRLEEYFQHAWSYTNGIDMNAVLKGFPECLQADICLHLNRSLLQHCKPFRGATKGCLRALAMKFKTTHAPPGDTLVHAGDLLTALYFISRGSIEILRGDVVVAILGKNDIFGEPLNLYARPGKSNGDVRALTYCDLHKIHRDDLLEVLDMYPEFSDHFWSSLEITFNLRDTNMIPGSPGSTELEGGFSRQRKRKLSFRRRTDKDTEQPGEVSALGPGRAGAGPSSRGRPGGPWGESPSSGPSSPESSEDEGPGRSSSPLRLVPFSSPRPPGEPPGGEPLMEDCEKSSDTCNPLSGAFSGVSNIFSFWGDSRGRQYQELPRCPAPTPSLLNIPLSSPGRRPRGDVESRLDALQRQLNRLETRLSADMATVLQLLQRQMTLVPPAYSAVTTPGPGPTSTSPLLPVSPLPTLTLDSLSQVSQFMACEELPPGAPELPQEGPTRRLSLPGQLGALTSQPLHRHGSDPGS
row,Structure (SMILES),"hERG current change (%, negative = inhibition) at 10uM"
1,COc1cc2nc(COc3ccc(C#N)cc3)n(CC#N)c(=O)c2cc1OC,-50.7%
2,COc1ccc2oc(C(=O)OCc3nnc(-c4ccccc4)o3)c(C)c2c1,19.8%
3,CCCn1c(NCc2ccc(N(C)C)cc2)nc2ccccc21,-40.2%
4,CCCCCCC1CC(CC(=O)Nc2ccc([N+](=O)[O-])cc2)C(=O)O1 (centres unmarked),-12.4%
5,COc1ccc(N2CCN(c3ccc(C(=O)O)cc3[N+](=O)[O-])CC2)cc1,11%
6,COc1ccc(CN2CCN(Cc3ccc4ccccc4c3)CC2)cc1OC.O=C(O)C(=O)O,-67%
7,O=C(C[n+]1ccn(CCCNP2(=O)C=C(c3ccccc3)OC(c3ccccc3)=C2)c1)c1cccs1.[Br-],-44.7%
8,O=C(c1ccc(Cl)c(S(=O)(=O)N2CCOCC2)c1)N1CCN(c2ccccc2F)CC1,-15.1%
9,C/C(=N\NC(=O)c1cc(-c2ccncc2)nc2ccccc12)c1ccc(OC(F)F)cc1,-56.1%
10,CC(C)Cn1c(N)c(C(=O)COC(=O)CCc2nc3ccccc3s2)c(=O)n(C)c1=O,-69.3%
11,CCOC(=O)c1cnc2c(cnn2C)c1NCCC#N,-7.43%
12,CCCCCCCCS(=O)C1CS(=O)(=O)CC1O (centres unmarked),5.75%
13,CCOC(=O)c1ccc(NC(=S)N2CCSC2c2ccc(Br)cc2)cc1 (centres unmarked),5.4%
14,OC(COc1ccc(Br)cc1)CN1CCN(c2ccccc2)CC1 (centres unmarked),-21.2%
15,Nc1nc(N)nc(-c2cc(C(F)(F)F)ccc2Cl)n1,11.9%
16,CCCCN1CC(=O)N2[C@H]3c4ccccc4OC[C@@H]3[C@H](c3ccccc3)[C@]2(C)C1=O,-19.9%
17,Cc1ccccc1NC(=O)Cn1nnc2ccccc21,-12%
18,CC(NCC(O)COc1ccc2ccccc2c1)c1ccccc1.O=C(O)C(=O)O (centres unmarked),-44%
19,CC(=O)Nc1ccc(C(=O)NNC(=O)c2ccccc2-n2cccc2)cc1,6.54%
20,Nn1cnnc1SCC(=O)N1CCc2ccccc2C1,-12.8%
21,COc1ccc(NC(=O)c2ccc(Cn3cc(Cl)cn3)cc2)cc1,1.21%
22,COC(=O)COc1ccc2cccc(-n3cnnn3)c2c1,12.5%
23,CCCCC(c1nnnn1C1CCCC1)N1CCN(C2CCCC2)CC1.Cl (centres unmarked),-85.6%
24,O=C(Nc1nnc(C2CC2)s1)C1=NN(C2CCS(=O)(=O)C2)C(=O)CC1 (centres unmarked),0.219%
25,Cc1ccc(N(CC(=O)NCc2ccco2)C(=O)CCC(=O)Nc2nccs2)cc1,-1.5%
26,O=C1NC(Cc2ccccc2)C(=O)N1Cc1cc([N+](=O)[O-])cc2c1OCOC2 (centres unmarked),7.47%
27,O=C(Cn1nc(-c2ccccc2)c2ccccc2c1=O)NN1CCOCC1,5.24%
28,C=CCn1c(SCC(=O)Nc2cccc(C)c2)nnc1-c1cnccn1,-71.9%
29,O=C(C1CCC(Cn2c(=O)[nH]c3ccccc3c2=O)CC1)N1CCN(c2ccccc2)CC1 (centres unmarked),6.47%
